# Reference: PubChem BioAssay
# Active and inactive are the calls of the source.
# Test system: not listed separately
# Test: splicing luciferase reporter signal modulators, primary screen, spliceosome inhibition project, cell-based, HEK293, splice +/- reporter (AID 1101);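 further: HEK293 cells carrying a splicing-competent luciferase reporter gene; test concentration not given here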
# Conditions: luminescence, 24 h, higher = more signal, called active from +8 up or from −8 down
row,SMILES,z-score
1,COc1ccc(CCNC(=O)[C@@]2(Sc3ccc(C)cc3)CC(=O)N(Cc3cc(C(F)(F)F)cc(C(F)(F)F)c3)[C@@H]2c2ccc(CO)cc2I)cc1,-0.871 (inactive)
2,COC(=O)[C@@]1(Cc2ccc(OC)cc2)[C@H]2c3cc(C(=O)N4CCCC4)n(CCc4cc5ccccc5[nH]4)c3C[C@H]2CN1C(=O)c1ccccc1,0.0555 (inactive)
3,COc1ccc(NN2C(C(O)c3ccccn3)C=CC3C(=O)N(C4CCCCC4)C(=O)C32)cc1 (stereo not given),-1.44 (inactive)
4,CN(C)CCCCNC(=O)[C@H]1C[C@H]2C(=O)N[C@@H](CCCCN(C)C)C(=O)N2[C@H]1c1cccc(OCCO)c1,-0.404 (inactive)
5,CC(C)(C)OC(=O)CC[C@]1(C(=O)O)N=C(c2ccc(OCCCO)cc2)O[C@H]1c1ccccc1,-1.32 (inactive)
6,COCCOC(=O)N1C(=O)[C@@]2(c3cc(C#Cc4ccc(OC)cc4)ccc31)[C@H](C(=O)NC[C@H](O)c1ccccc1)[C@H]1C(=O)O[C@H](c3ccccc3)[C@H](c3ccccc3)N1[C@@H]2c1ccc(O)cc1,-0.577 (inactive)
7,C[C@]1(C(=O)NC2CC2)c2ccccc2C(=O)N(Cc2ccc(OC(F)(F)F)cc2)[C@H]1c1ccc(CO)cc1,0.765 (inactive)
8,C=CC[C@@]1(C(=O)O)N=C(c2ccc(OCCCO)cc2)O[C@@H]1c1ccccc1,-0.701 (inactive)
9,COC(=O)C1(Cc2ccccc2)C=C2C(=C(C(C)C)C(=O)C2C)CN1 (stereo not given),1.62 (inactive)
10,COc1ccc(C#Cc2ccc3c(c2)[C@]2(C(=O)N3)[C@H](C(=O)N3CCc4cc(OC)c(OC)cc4C3)[C@H]3C(=O)O[C@H](c4ccccc4)[C@H](c4ccccc4)N3[C@@H]2c2ccc(O)cc2)cc1,-0.00287 (inactive)

# Molecular target: Fibroblast growth factor 10 (Homo sapiens) (UniProt O15520)
# Test: FGF10 binders on small-molecule microarrays, primary screen, biochemical, small-molecule microarray, 635 nm fluorescence (AID 1102)
# Conditions: FGF10 binding, fluorescence 635 nm, higher = more signal
# Fibroblast growth factor 10 (Homo sapiens), sequence (O15520 whole entry, looked up): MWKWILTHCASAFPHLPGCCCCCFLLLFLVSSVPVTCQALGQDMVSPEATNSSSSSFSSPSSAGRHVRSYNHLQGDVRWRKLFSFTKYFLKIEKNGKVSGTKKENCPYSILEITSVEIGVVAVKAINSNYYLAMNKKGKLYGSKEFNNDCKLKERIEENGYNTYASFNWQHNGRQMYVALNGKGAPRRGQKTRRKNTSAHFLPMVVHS
row,SMILES,composite z-score
1,O=C(O)[C@H](Cc1ccccc1)n1cc(-c2ccccn2)nn1,0.3
2,COC(=O)c1c(CC[C@@H](CO)NC(=O)N[C@H](Cn2cc(-c3ccccc3C)nn2)C(C)C)oc(C(C)=O)c1C(=O)OC,0.289
3,COc1ccc(NN2C(C(O)c3ccco3)C=CC3C(=O)N(C4CCCCC4)C(=O)C32)cc1 (stereo not given),1.35
4,Cc1c(NC(=O)/C(C#N)=C/C=C/c2ccc(N(C)C)cc2)c(=O)n(-c2ccccc2)n1C,0.89
5,CN1C2C=C(CCCO)C(C3C(=O)N(C(N)=O)C(=O)C32)C1c1cccs1 (stereo not given),1.12
6,CC(C)CNC(=O)[C@@]1(c2ccc([N+](=O)[O-])cc2)CC(=O)N(C2CCCCC2)[C@@H]1c1ccc(CO)cc1I,0.489
7,COCCOC(=O)N1C(=O)[C@@]2(c3cc(C#CC4(O)CCCCCC4)ccc31)[C@H](C(N)=O)[C@H]1C(=O)O[C@H](c3ccccc3)[C@H](c3ccccc3)N1[C@@H]2c1ccc(O)cc1,1.09
8,COC(=O)[C@@]1(Cc2ccccc2)[C@H]2c3cc(C(=O)N4CCCC4)n(Cc4cc(F)cc5c4OCOC5)c3C[C@H]2CN1C(=O)c1ccccc1,1.22
9,CCOC(=O)C[C@H]1[C@H](OC(=O)c2ccccc2-c2ccccc2)[C@@H](NC(=O)CC(C)C)c2cc(OCCCO)ccc2N1C(=O)c1ccc2ccccc2n1,0.513
10,C=CCN1Cc2ccccc2C[C@@]2(N=C(c3ccc(OCCCO)cc3)O[C@H]2c2ccccc2)C1=O,1.17
11,COCCOC(=O)N1C(=O)[C@@]2(c3cc(C#CC4(O)CCCCCC4)ccc31)[C@H](C(=O)N1CCCCCCC1)[C@H]1C(=O)O[C@H](c3ccccc3)[C@H](c3ccccc3)N1[C@@H]2c1ccc(OCCO)cc1,1.5
12,CN1C(=O)C2C=CC(C(O)c3c(F)cccc3Cl)N(Nc3ccccc3)C2C1=O (stereo not given),0.657
13,CCCC=C(CCC)[C@@H](NP(=O)(c1ccccc1)c1ccccc1)c1ccc(C(F)(F)F)cc1,0.0142
14,O=C1O[C@@H](c2ccccc2)[C@@H](c2ccccc2)N2[C@@H](c3ccc(O)cc3)[C@]3(C(=O)Nc4ccc(C#CCCO)cc43)[C@@H](C(=O)NC[C@H](O)c3ccccc3)[C@H]12,-1.01
15,CCN(CC)c1ccc(N2CC=CC34O[C@@H]5/C=C\CCC(C)OC(=O)C5[C@H]3C(=O)N(CCO)[C@@H]4C2=O)cc1 (stereo not given in full),-0.736
16,Cc1ccc(S[C@]2(C(=O)NCCN3CCOCC3)CC(=O)N(Cc3ccccc3C(F)(F)F)[C@@H]2c2ccc(CO)cc2I)cc1,-0.973
17,C=CCNC(=O)[C@@H]1[C@H]2C(=O)O[C@H](c3ccccc3)[C@H](c3ccccc3)N2[C@H](c2ccc(OCCO)cc2)[C@@]12C(=O)N(C(=O)OCCOC)c1ccc(C#CC3=CCCCC3)cc12,0.957
18,COC(=O)[C@@]1(Cc2ccccc2)[C@H]2c3cc(C(=O)N4CCCC4)[nH]c3C[C@H]2CN1C(=O)c1ccccc1,-0.486

row,SMILES,composite z-score
1,C=CCOC(=O)[C@@H]1[C@H]2C(=O)O[C@H](c3ccccc3)[C@H](c3ccccc3)N2[C@H](c2ccc(OCCOC(=O)[C@H]3C[C@H]4C(=O)N[C@@H](CCCC[N+](C)(C)C)C(=O)N4[C@H]3c3ccc(O)cc3)cc2)[C@@]12C(=O)Nc1ccc(I)cc12,1.46
2,COc1c(C)cc(-c2cc3c(c(Cc4ccccc4)n2)[Si](C(C)C)(C(C)C)OC3)cc1C,0.0744
3,COCCOC(=O)N1C(=O)[C@@]2(c3cc(C#CC4(O)CCCCCC4)ccc31)[C@H](c1ccccc1OCCO)N1[C@H](c3ccccc3)[C@H](c3ccccc3)OC(=O)[C@H]1[C@@H]2C(N)=O,0.804
4,CC(C)C(O)C1C=CC2C(=O)N(C)C(=O)C2N1Nc1ccccc1 (stereo not given),0.943
5,CC(=O)N1Cc2ccccc2C[C@]2(N=C(c3ccc(OCCCO)cc3)O[C@@H]2c2ccccc2)C1=O,0.897
6,CCOC(=O)[C@@H]1[C@@H]2C(=O)N(CC)C(=O)[C@@H]2C[C@@H]1Sc1ccccc1,0.448
7,O=C1OCCC=C[C@H]2OC34C=CCN(c5ccc(Cl)cc5)C(=O)[C@H]3N(CCCCCO)C(=O)[C@@H]4C12 (stereo not given in full),-0.315
8,COc1ccc(CCNC(=O)[C@@]2(Sc3ccc(C)cc3)CC(=O)N(Cc3cc(C(F)(F)F)cc(C(F)(F)F)c3)[C@@H]2c2ccc(CO)cc2I)cc1,-0.447
9,COC(=O)[C@@]1(Cc2ccc(OC)cc2)[C@H]2c3cc(C(=O)N4CCCC4)n(CCc4cc5ccccc5[nH]4)c3C[C@H]2CN1C(=O)c1ccccc1,0.893
10,COc1ccc(NN2C(C(O)c3ccccn3)C=CC3C(=O)N(C4CCCCC4)C(=O)C32)cc1 (stereo not given),0.962
11,CN(C)CCCCNC(=O)[C@H]1C[C@H]2C(=O)N[C@@H](CCCCN(C)C)C(=O)N2[C@H]1c1cccc(OCCO)c1,1.21
12,CC(C)(C)OC(=O)CC[C@]1(C(=O)O)N=C(c2ccc(OCCCO)cc2)O[C@H]1c1ccccc1,-0.272
13,COCCOC(=O)N1C(=O)[C@@]2(c3cc(C#Cc4ccc(OC)cc4)ccc31)[C@H](C(=O)NC[C@H](O)c1ccccc1)[C@H]1C(=O)O[C@H](c3ccccc3)[C@H](c3ccccc3)N1[C@@H]2c1ccc(O)cc1,1.17
14,C[C@]1(C(=O)NC2CC2)c2ccccc2C(=O)N(Cc2ccc(OC(F)(F)F)cc2)[C@H]1c1ccc(CO)cc1,-0.326
15,C=CC[C@@]1(C(=O)O)N=C(c2ccc(OCCCO)cc2)O[C@@H]1c1ccccc1,-0.21
16,COC(=O)C1(Cc2ccccc2)C=C2C(=C(C(C)C)C(=O)C2C)CN1 (stereo not given),-0.713
17,COc1ccc(C#Cc2ccc3c(c2)[C@]2(C(=O)N3)[C@H](C(=O)N3CCc4cc(OC)c(OC)cc4C3)[C@H]3C(=O)O[C@H](c4ccccc4)[C@H](c4ccccc4)N3[C@@H]2c2ccc(O)cc2)cc1,0.851
